The source made the active and inactive calls.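 The calls were made as follows: active = cell event count below 40, meaning activity score above 60 where score is 100 minus count; inactive = the rest.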

The nature of one assay: cytotoxicity in LNCaP prostate cells – cell-based, cell event count, single point, cytotoxicity control for prostate differentiation activator project, confirmation (AID 1076).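 Also: counts scatter-gated live cells after medium removal discards detached dead cells.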 The settings on record: LNCaP cell loss, flow cytometry event count, 4 d; at 100 µM; stronger effect = lower value. Background: Flow cytometry measures light scatter and fluorescence of single cells or particles in a stream.
Regarding `Cc1ccccc1CN1CCN(CC(=O)NCCCN2CCN(c3ccc(F)cc3)CC2)C1=O`, the cell event count was 241 (inactive).

As to `CCOc1ccc(C(=O)Nc2ccc(Cl)cn2)cc1Cl`, the cell event count was 41 (inactive).

Regarding `CCOC(=O)c1c(C)[nH]c(C(=O)COC(=O)C2CC2C)c1C` (centres undefined), the cell event count was 37 (inactive).

Regarding `Cc1ccc(CN2CCSc3ccc(C(=O)N4CCN(c5ncccn5)CC4)cc32)cc1`, the cell event count was 129 (inactive).

Turning to `Cc1cc(N2CCN(C)CC2)nc2ccc(NC(=O)c3ccc(Br)o3)cc12`, the cell event count was 4 (inactive).

As for `CCCc1cc(-c2n[nH]c(C)c2-c2ccc(C(=O)OCC)o2)c(O)cc1O`, the cell event count was 7 (active).

With `Nc1cccc2cnccc12`, the cell event count was 241 (inactive).

Consider `Cc1ccc2c(c1)c1c(n2CC(O)CNC(CO)(CO)CO)CCCC1` (centres undefined), for which the cell event count is 70 (inactive).

On to `Cc1nc(NCCNC(=O)c2ccco2)c2c(C)c(C)sc2n1`, for which the cell event count is 83 (inactive).

As for `O=C(Cn1cnc2ccccc2c1=O)NCCC(=O)N1CCN(c2ccccc2)CC1`, the cell event count is 158 (inactive).

Regarding `Cc1oc(-c2ccc(Cl)cc2)nc1CN1CCC(C(=O)NCc2cccnc2)CC1`, the cell event count is 20 (inactive).

In the case of `Cc1ccc(C2=Nc3ccccc3NC(C)(c3ccc(C)o3)C2)o1` (centres undefined), the cell event count was 324 (inactive).

With `Cn1c(=O)n(C)c2cc(CN3C(=O)OC(C)(C)C3(C)O)ccc21` (centres undefined), the cell event count is 211 (inactive).

For the molecule `Cc1noc(/C=C/c2ccco2)c1S(=O)(=O)N1CCC(C(=O)N2CCc3ccccc3C2)CC1`, the cell event count is 174 (inactive).

As to `CCOC(=O)C1=C(C)N=c2s/c(=C\c3ccncc3)c(=O)n2C1c1ccc2c(c1)OCO2` (centres undefined), the cell event count is 17 (inactive).

As for `CCOc1ccccc1NC(=O)CCC(=O)O`, the cell event count was 239 (inactive).

As for `CCOC(=O)c1ccccc1NC(=O)Cn1c(-c2nonc2N)nc2ccccc21`, the cell event count is 72 (inactive).

For `CCN1CCN(c2cc(C)c3cc(NC(=O)c4ccc(Br)o4)ccc3n2)CC1`, the cell event count was 36 (inactive).

Turning to `CCc1ccc(-c2nc(CN3CCC(C(=O)N4CCN(c5ccccc5)CC4)CC3)c(C)o2)cc1`, the cell event count is 9 (inactive).

Consider `N=c1n(CCN2CCCCC2)c2ccccc2n1CC(O)COc1ccccc1` (centres undefined), for which the cell event count was 20 (inactive).

Take `Cc1oc(-c2cccc(Cl)c2)nc1CN1CCC(C(=O)NCC2CCCO2)CC1` (centres undefined): the cell event count is 174 (inactive).

The same assay, now with this note: LNCaP cell loss, flow cytometry event count, 4 d; event count; at 10 µM; stronger effect = lower value.
In the case of `CCOC(=O)N1CCN(C(=O)CN(c2cccc(C(F)(F)F)c2)S(=O)(=O)c2ccccc2)CC1`, the cell event count came out at 395.

Regarding `Nc1ccc(-n2ccnc2)cc1`, the cell event count was determined as 126.

The molecule `Cc1cc(C)n2nc(SCC(=O)Nc3ccc(F)cc3)nc2n1` registered a cell event count of 343.

For `Cc1cccc(-c2nc(CN3CCCC(C(=O)NC4CCCC4)C3)c(C)o2)c1` (centres undefined), the cell event count came out at 328.

Turning to `Cc1ccc(C)c(N2CCN(CCCNC(=O)Cn3cc4c(n3)CCC(C)C4)CC2)c1` (centres undefined), the cell event count turned out to be 276.

`Cc1ccc(C)c(N2CCN(CCCNC(=O)Cn3cc4c(n3)CCCCC4)CC2)c1` gave a cell event count of 53.5.

Turning to `COC(=O)c1[nH]c2c(c1C)C(=O)CCC2`, the cell event count amounted to 252.

For the molecule `CC(C)Cc1nc2oc3c(N4CCN(CCO)CC4)ncnc3c2c2c1CCCC2`, the cell event count was 120.

Molecule `CCN1CCCC1CNC(=O)c1cc2c(-c3cccc(OC)c3)nn(C)c2s1` (centres undefined) came in with a cell event count of 81.5.

Turning to `CN1CCN(c2oc(COc3ccc(-c4ccccc4)cc3)nc2C#N)CC1`, the cell event count worked out at 174.

`COC(=O)Nc1sc2c(c1C(N)=O)CCCCCC2` yielded a cell event count of 202.

Turning to `COc1ccc(-c2cc(-c3ccc(F)cc3)nc(N3CCN(C)CC3)n2)cc1`, the cell event count amounted to 118.

`CCN(CC)CCCNC(=O)c1cc(-c2ccc(Cl)c(Cl)c2)on1`: the cell event count came out at 165.

`Cc1sc(CO)c(Sc2ccccc2)c1C(=O)O` gave a cell event count of 240.

As for `CCN(CC)CCNC(=O)c1cc2c(-c3ccc(Cl)cc3)nn(C)c2s1`, the cell event count turned out to be 25.

Take `CCCN(CCC)CCNC(=O)C1CCN(Cc2nc(-c3ccc(Cl)cc3)oc2C)CC1`: the cell event count worked out at 120.

Regarding `Cc1nc2c3cnn(-c4ccccc4)c3ncn2n1`, the cell event count came to 145.

The molecule `Cc1ccccc1CN1CCN(CC(=O)NCCCN2CCN(c3ccc(F)cc3)CC2)C1=O` gave a cell event count of 195.

Molecule `CCOc1ccc(C(=O)Nc2ccc(Cl)cn2)cc1Cl` returned a cell event count of 86.

As for `CCOC(=O)c1c(C)[nH]c(C(=O)COC(=O)C2CC2C)c1C` (centres undefined), the cell event count worked out at 976.

In the case of `Cc1ccc(CN2CCSc3ccc(C(=O)N4CCN(c5ncccn5)CC4)cc32)cc1`, the cell event count was 266.

Molecule `Cc1cc(N2CCN(C)CC2)nc2ccc(NC(=O)c3ccc(Br)o3)cc12` showed a cell event count of 96.5.

The molecule `CCCc1cc(-c2n[nH]c(C)c2-c2ccc(C(=O)OCC)o2)c(O)cc1O` yielded a cell event count of 71.

For the molecule `Nc1cccc2cnccc12`, the cell event count was found to be 168.

Turning to `Cc1ccc2c(c1)c1c(n2CC(O)CNC(CO)(CO)CO)CCCC1` (centres undefined), the cell event count worked out at 392.

The molecule `Cc1nc(NCCNC(=O)c2ccco2)c2c(C)c(C)sc2n1` registered a cell event count of 170.

For `O=C(Cn1cnc2ccccc2c1=O)NCCC(=O)N1CCN(c2ccccc2)CC1`, the cell event count worked out at 190.

The molecule `Cc1oc(-c2ccc(Cl)cc2)nc1CN1CCC(C(=O)NCc2cccnc2)CC1` came in with a cell event count of 125.

For `Cc1ccc(C2=Nc3ccccc3NC(C)(c3ccc(C)o3)C2)o1` (centres undefined), the cell event count amounted to 120.

As for `Cn1c(=O)n(C)c2cc(CN3C(=O)OC(C)(C)C3(C)O)ccc21` (centres undefined), the cell event count was found to be 145.

Turning to `Cc1noc(/C=C/c2ccco2)c1S(=O)(=O)N1CCC(C(=O)N2CCc3ccccc3C2)CC1`, the cell event count is 197.

Turning to `CCOC(=O)C1=C(C)N=c2s/c(=C\c3ccncc3)c(=O)n2C1c1ccc2c(c1)OCO2` (centres undefined), the cell event count stood at 272.

`CCOc1ccccc1NC(=O)CCC(=O)O` yielded a cell event count of 200.

`CCOC(=O)c1ccccc1NC(=O)Cn1c(-c2nonc2N)nc2ccccc21` came in with a cell event count of 122.

In the case of `CCN1CCN(c2cc(C)c3cc(NC(=O)c4ccc(Br)o4)ccc3n2)CC1`, the cell event count came to 233.

The molecule `CCc1ccc(-c2nc(CN3CCC(C(=O)N4CCN(c5ccccc5)CC4)CC3)c(C)o2)cc1` had a cell event count of 254.

For the molecule `N=c1n(CCN2CCCCC2)c2ccccc2n1CC(O)COc1ccccc1` (centres undefined), the cell event count amounted to 178.

For the molecule `Cc1oc(-c2cccc(Cl)c2)nc1CN1CCC(C(=O)NCC2CCCO2)CC1` (centres undefined), the cell event count amounted to 165.

These data come from PubChem BioAssay AID1076 (NMMLSC, 2008).
